Assay outcomes from PubChem.
Shown are actives, neighbours in structure and some others; about 6.2% of the full set was active somewhere.
ATXN2 expr inh – reduces ATXN2 reporter expression in HEK-293 cells | HEK-293 ATXN2-luciferase reporter, luminescence, 24 h | AID 1745845 | 360,000 tested, 0.72% active | Potency, µM (series often up to 57 µM), usual class: inhibitors; note: nearly all actives have a fitted effect of over 55% in size
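qHTS (up to 57 uM final) was run with 24 h compound exposure of reporter cells at 37 °C. Each well was multiplexed: SteadyGlo luminescence measured ATXN2-luciferase expression after a fluorogenic Gly-Phe-AFC viability readout (25 uM final).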
HT1080 IDH1KD tx – toxicity to HT-1080 IDH1 knockdown cells (counter line). HT-1080 IDH1 knockdown viability, ATP luminescence, 48 h. 360,000 tested, 2% active. Potency, µM (doses to about 46.1 µM), hits mostly cytotoxic. AID 686971
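CellTiter-Glo luminescence after 48 h compound exposure at 37 degrees C of IDH1-knockdown HT-1080 cells in 5% FBS RPMI. %Activity scaled between DMSO wells and cell-free media wells, with curves fitted and assigned curve classes.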
KB-V1 cytotox – KB-V1 MDR subline cytotoxicity | AID 1347076 | KB-V1 MDR cells viability, CellTiter-Glo, 72 h | Potency, µM (doses to about 46.1 µM), usual class: cytotoxic | 400,000 tested, 3.4% active; note: nearly all actives have a fitted effect of over 60% in size
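Luminescent ATP read-out (CellTiter-Glo, 10 min) measures survival of drug-selected KB-V1 MDR cells after 72 h, 37 degrees C compound exposure. Medium: phenol-red-free DMEM, 10% FBS. Values from fitted concentration-response curves.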
ATXN viability – reduces viability in counter-screen for ATXN expression inhibitors; S2 cells (HEK-293 line with an ATXN2-luciferase reporter) viability, CellTiter-Fluor protease fluorescence, 24 h; Potency, µM (highest dose often 56.7 µM), most hits filed as cytotoxic; 400,000 tested, 0.49% active; note: nearly all actives have a fitted effect of over 40% in size
HT1080NT lethal – kills 2HG-producing HT-1080-NT fibrosarcoma cells | 360,000 tested, 1.6% active | HT-1080-NT fibrosarcoma viability, CellTiter-Glo ATP luminescence, 48 h | Potency, µM (top dose mostly 46.1 µM), actives largely listed as cytotoxic | AID 686970;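 note: NT is the 2HG producing partner of a matched IDH1 knockdown line; nearly all actives have a fitted effect of over 55% in size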
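Viability by CellTiter-Glo luminescence after 48 h compound exposure at 37C of HT-1080-NT cells (750/well, RPMI, 5% FBS). % activity scaled between DMSO wells and medium-only wells, then curve-fitted and categorized by curve class.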
KB-3-1 tox – KB-3-1 parental cell cytotoxicity. Potency, µM (highest dose often 46.1 µM), hits mostly cytotoxic. AID 1347075. 400,000 tested, 1.4% active. KB-3-1 viability, CellTiter-Glo ATP luminescence, 72 h; note: nearly all actives have a fitted effect of over 60% in size
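Cells are dispensed, compounds pinned in, plates held at 37 °C for 72 h, then CellTiter-Glo is added and luminescence read after 10 minutes. Cell line: parental KB-3-1 in phenol-red-free DMEM, 10% FBS.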
A number is an active result; - = inactive; ? = inconclusive; . = not tested or not shown; ! = not confirmed by another sample; [ ] = dose if it differs, or a comment. Calls come from the whole dose curve; as a rule, active = well fitted curve in the direction sought with a large enough effect; inconclusive = small, poorly fitted or top-dose-only effect, or another doubt; inactive = no such curve, though single readings can be large; an effect the other way counts as inactive or inconclusive.

SMILES	ATXN2 expr inh	HT1080 IDH1KD tx	KB-V1 cytotox	ATXN viability	HT1080NT lethal	KB-3-1 tox
OCCn1cc(-c2cnc3nnn(Cc4ccc5ncccc5c4)c3n2)cn1	-	.	.	.	.	.
COc1cccc(C(=O)Nc2ccc3c(c2)CCCN3C(=O)c2cccs2)c1OC	?	?	?	?	?	9.2µM!
C=CCn1c(SCN2C(=O)c3ccccc3C2=O)nc2ccc(Cl)cc2c1=O	-	-	16.4µM	-	-	?
O=C(O)C(=O)Nc1cccc(-c2nn[nH]n2)c1	-	.	.	-	.	.
O=S(=O)(N/N=C/c1ccccc1OCc1ccc(Cl)cc1)c1ccccc1	-	-	16µM	-	?	?
Cc1cc(C)cc(Cn2cc(CN3CC(N4CCN(Cc5ccccc5F)CC4)CS3(=O)=O)nn2)c1 (centres undefined)	-	-	-	-	-	?
Cc1ccc(Cl)cc1Nc1nc(-c2sc(NC(=O)c3ccco3)nc2C)cs1	-	?	?	-	?	20.6µM
CC(C)Nc1nc(NCc2ccccc2)c2sccc2n1	?	?	?	?	23.1µM	?
O=C(c1cccs1)N1CCN(c2cccc(Cl)c2)CC1	-	-	-	-	-	-
CN=C1SC(CC(=O)Nc2ccccc2F)C(=O)N1C (centres undefined)	-	-	-	-	-	-
COC(=O)C1=C(C)NC(C)=C(C(=O)OC)C1c1ccc(-c2cccc(Cl)c2Cl)o1	-	-	16µM	-	-	-
Cc1oc(-c2ccc(Cl)cc2)nc1CN1CCCC(C(=O)NCc2cccnc2)C1 (centres undefined)	-	?	2.31µM	?	?	2.59µM
COc1ccc(N2CCN(C(=O)c3cc(-c4ccc(F)cc4)[nH]c3C)CC2)cc1	-	-	-	-	-	-
COC(=O)/C=C1/SC(=Nc2ccc(C)cc2C)NC1=O	-	-	-	-	-	-
O=C(Sc1ccc(Cl)cc1)c1ccccn1	-	23.1µM	-	-	?	-
CCOC(=O)[C@]12CCCC=C1N(CCc1ccc(OC)c(OC)c1)C(=O)[C@H](CC(=O)NCCc1ccccc1OC)C2	.	-	13µM	.	-	-
c1cncc(OC2CCN(Cc3ccc4c(c3)CN(Cc3ccc5c(c3)OCCO5)CCO4)CC2)c1	.	.	.	-	.	.
CC1CCN(C(=O)c2ccc3c(c2NCCO)C(=O)c2ccccc2C3=O)CC1	-	?	?	?	?	-
CNc1sc(C(=O)c2ccc(F)cc2)c(N)c1-c1nc2ccccc2s1	-	6.3µM	-	-	11µM	-
C=CCn1c(C)cc(C(=O)Cn2ncc(Cl)c(Cl)c2=O)c1C	?	3.3µM	?	35µM	?	?
COCCn1c(SCC(=O)NCCCN2CCCC2=O)nc2sc3c(c2c1=O)CCCC3	-	-	20.6µM	-	-	-
CCC[C@H]1COCCS(=O)(=O)N1Cc1ccc(F)cc1	.	.	?	.	.	-
O=C(NNC(=O)c1cccc(Cl)c1)NNC(=O)c1cccc(Cl)c1	-	?	-	-	-	-
O=C(NCCCNc1nc(Nc2cccc(NC(=O)N3CCCC3)c2)ncc1I)c1cccs1	14µM	.	.	.	.	.
COC(=O)c1cc(=O)n(Cc2cccs2)c(=Nc2ccc(F)cc2)s1	21µM	?	-	27µM	?	?
SMILES	ATXN2 expr inh	HT1080 IDH1KD tx	KB-V1 cytotox	ATXN viability	HT1080NT lethal	KB-3-1 tox
O=C(Cc1ccc(Br)cc1)Nc1cccc(-c2cn3c(n2)SCC3)c1	-	?	8.2µM	-	-	?
Cn1cc(C(=O)c2ccc(Cl)cc2Cl)cc1C(=O)N/N=C(\N)COc1ccc(Cl)cc1Cl	?	?	?	?	?	18µM
COc1nc(OC)nc(N2CCC(C(=O)NC3CC3)CC2)n1	-	-	-	-	-	-
CCOc1cc(CNc2ccc(S(N)(=O)=O)cc2)cc(Cl)c1OC	-	-	-	-	-	-
CCC1CSC(Nc2ccc(C(=O)/C=C/c3ccc(OC)c(OC)c3)cc2)=N1 (centres undefined)	?	?	2.91µM	.	?	?
CCCN(CCC)C(=O)CSc1nc2ccccc2c(=O)n1C1CCCC1	-	?	7.3µM	-	-	-
CCCC(NC(=O)CCl)c1ccccc1 (centres undefined)	-	?	-	?	?	-
COC(=O)c1ccc(NC(=O)C(=O)N2CCN(C(=S)Nc3ccc(C)cc3)CC2)cc1	-	-	-	-	-	-
COc1ccc(-c2cc3nc(-c4ccccc4)cc(N4CCC(O)CC4)n3n2)cc1	.	?	?	-	18.4µM	-
CCCNC(=O)c1noc2c1CCc1cc(OC)ccc1-2	-	-	-	-	-	-
C[C@]12C=CC(=O)N[C@@H]1CC[C@H]1[C@H]3CC[C@@H](C(=O)Nc4cc(C(F)(F)F)ccc4C(F)(F)F)[C@@]3(C)CC[C@@H]12	-	.	.	.	.	.
COc1cc(NC(=O)c2cccs2)c(OC)cc1NC(=O)c1ccco1	-	-	?	-	-	-
COc1ccc(-n2nc(C(=O)NCC(=O)N3CCN(c4cccc(Cl)c4)CC3)c3ccccc3c2=O)c(OC)c1	-	-	12µM	-	-	-
O=C(O)CSc1nnc(-c2ccccc2)c(-c2ccccc2)n1	-	-	-	-	-	-
COc1ccc2[nH]c(=O)c(CN(C3CCCCC3)C(c3nnnn3Cc3ccco3)C(C)C)cc2c1 (centres undefined)	-	-	11.6µM	?	-	?
Cc1ccccc1/C=N/Nc1ccnc2cc(Cl)ccc12	22µM	?	16µM	.	?	?
COc1ccc(/C=C2\C(=O)N(c3c(Cl)cc(Cl)cc3Cl)N=C2NC(=O)c2cccc([N+](=O)[O-])c2)cc1	32µM	-	?	.	-	?
O=C(NNC(=S)Nc1ccc(Cl)cc1)c1ccccc1OC(F)F	?	?	3.26µM	-	?	18.4µM
Cc1ccc(COc2ccc(/C=N/NC(=O)c3nnn(-c4nonc4N)c3COc3ccc(F)cc3)cc2)cc1	-	-	?	-	-	?
CN(C)C(=O)CCC(=O)NCC1Cc2cccc(-c3ccccc3C(F)(F)F)c2O1 (centres undefined)	.	.	.	-	.	.
CCOC(=O)c1ccc(NC(=O)c2ccc3c(c2)CCN3S(=O)(=O)c2ccc(Cl)cc2)cc1	-	.	-	-	.	-
CNC(=S)N/N=C/c1cc(Br)cc(Br)c1O	-	23µM	-	-	?	-
Cc1ncc2c(c1CNC(=O)/C=C/c1cccs1)CCN(C(=O)c1c(C)noc1C)C2	.	.	.	-	.	.
Cc1ccc(C(=O)Nc2ccncc2)cc1S(=O)(=O)N1CCCCC1	.	-	14.6µM	-	-	?
COc1ccc(-c2csc(NC(=O)C3CCN(c4ncnc5sc(C)c(C)c45)CC3)n2)cc1OC	7.94µM	?	-	-	5.8µM	?
Clc1ccc(/C=C/c2ccnc3ccccc23)c(Cl)c1	.	.	-	.	.	?
CN(C)C(=O)CSc1nnc([C@H](Cc2c[nH]c3ccccc23)NC(=O)OC(C)(C)C)o1	-	-	13µM	-	-	-
COCc1c(C(=O)N2CCN(Cc3ccc4c(c3)OCO4)CC2)oc2ccccc12	-	-	-	-	-[9.24 µM]	?
